From PubChem
NS1 inh: qHTS Assay for Inhibitors of Influenza NS1 Protein Function; Potency, µM (doses to about 46.1 µM), for inactives: at the top dose activity, positive = more growth; 0.4% of 270,000 active; calls by dose curve; note: potency is the fitted concentration of half-maximal effect; actives are rising curves; nearly all actives have a fitted effect of over 50% in size
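S. cerevisiae expressing influenza A NS1, grown in glucose, washed, then diluted 1:100 into pH 6.0 -URA galactose medium with 23 nl compound. Growth recovery read as OD600; NS1-free strain serves as control.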
Pf growth 96h: Primary qHTS for delayed death inhibitors of the malarial parasite plastid, 96 hour incubation | P. falciparum luciferase reporter growth, 96 h | Potency, µM (top dose mostly 28.7 µM), inactives show top-dose activity change, negative = inhibition, usual class: inhibitors | 6.9% of 320,000 active | AID 504834, 2011; note: potency is the fitted concentration of half-maximal effect; % is set by controls: 0 for no effect and ±100 for the full control effect
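P. falciparum expressing integrated firefly luciferase, in erythrocytes at 2% hematocrit, 0.05% parasitemia, incubated with compounds 96 h at 37 C, 5% CO2. Growth inhibition read as loss of luminescence; two-generation exposure targets delayed-death apicoplast inhibitors.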
Cycloheximide cs: Cycloheximide Counterscreen for Small Molecule Inhibitors of Shiga Toxin. 12% of 300,000 active. cell reporter, cycloheximide protein synthesis inhibition counterscreen. max response, %; in the data active = max response mostly above about 13%, no sharp cut-off; inactive = mostly below about 14%; note: read at 38.3 µM for the half of the compounds with a filed dose; 0% is about no effect
Shiga toxin inh: A qHTS for Small Molecule Inhibitors of Shiga Toxin; 9.2% of 290,000 active; inhibition, % at 38.7 µM; Vero cells, Shiga toxin protein synthesis inhibition reporter; AID 2315, 2010; in the data active = inhibition mostly above about 28%, no sharp cut-off; inactive = mostly below about 43%; note: 0% is about no effect
Pf growth 48h: Primary qHTS for delayed death inhibitors of the malarial parasite plastid, 48 hour incubation | Potency, µM (highest dose often 28.7 µM), inactives show top-dose activity change, negative = inhibition, hits mostly inhibitors | AID 504832, 2011 | 5.9% of 310,000 active | P. falciparum luciferase growth in erythrocytes, 48 h; note: potency is the fitted concentration of half-maximal effect; % is set by controls: 0 for no effect and ±100 for the full control effect
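Growth was read as firefly luciferase luminescence after a 48 h, 37 C, 5% CO2 exposure of compounds to reporter-bearing P. falciparum cultures (0.1% parasitemia, 2% hematocrit final) in Albumax-supplemented RPMI 1640.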
SARS PLP yeast: qHTS of Yeast-based Assay for SARS-CoV PLP. Potency, µM (top dose mostly 32.9 µM), for inactives: top-dose activity, positive = growth rescue, most hits filed as activators. S. cerevisiae expressing SARS-CoV PLpro, growth rescue. 0.19% of 330,000 active; calls by dose curve; note: potency is the fitted concentration of half-maximal effect; 0% is about no effect; nearly all actives have a fitted effect of over 55% in size
Active calls of the source: *; u = inconclusive; x = not tested or not shown; + = active, no number; [ ] = dose if it differs, or a comment. Rows were chosen to be rich in hits. Some 21% of all compounds tested hit in one or more screens of this group. Unless noted, calls come from the whole dose curve; as a rule, active = well fitted inhibition curve with a large enough effect; inconclusive = small, poorly fitted or top-dose-only effect, or another doubt; inactive = no such curve, though single readings can be large or run the other way.

SMILES	NS1 inh	Pf growth 96h	Cycloheximide cs	Shiga toxin inh	Pf growth 48h	SARS PLP yeast
Fc1ccc(-c2nc(-c3cnccn3)no2)c(Cl)c1	-5%	233%	40*	83*	291%	-1%
COC(=O)c1cc(C(=O)OCC(=O)N(C)c2ccccc2)cc([N+](=O)[O-])c1	6%	25%	-2	2	15%	-1%
Nc1c(C(=O)c2ccccc2)sc2nsc(SCCN3CCOCC3)c12	-30%	-16%	23*	29*	-5%	-1%
CCn1c(COc2ccc(=O)n(-c3ccccc3)n2)nnc1SC	x	-8%	1	-7	6%	-1%
NC(=O)NOCc1c(F)cccc1Cl	0%	35%	-1	-10	0%	0%
Cc1ccc(C(=O)N2CCN(c3cc4c(cc3[N+](=O)[O-])n(C)c(=O)n4C)CC2)cc1	-3%	u	10	-4	-8%	8.9µM*
CN(C)c1ncnc(N(C)C)c1[N+](=O)[O-]	1%	8%	-5	-9	36%	0%
O=C(c1cc([N+](=O)[O-])ccc1N1CCCCC1)N1CCCC1	5%	7.4µM*	1	-11	31%	2%
C/C(N)=C(/C#N)C(=O)COc1ccc(Cl)cc1Cl	x	27%	48*	47	18%	-2%
CN(Cc1nc(-c2ccccn2)no1)S(=O)(=O)c1ccc(Br)cc1	-4%	x	3	12	18%	-1%
Cc1cccc(NC(=O)CN(CC2CCCO2)C(=O)c2cc3ccccc3o2)c1C (stereo not given)	x	u	x	x	u	-2%
CCC(C)(C)n1nnnc1C(c1ccncc1)N1CCN(c2cccc(OC)c2)CC1 (stereo not given)	4%	2.6µM*	-1	-2	0%	1%
Cc1cc(NC(=O)C2CC2)n(-c2nc3ccccc3s2)n1	x	1%	18*	36*	14%	0%
Cc1cc2c(=O)n(Cc3ccco3)c(SCC(=O)c3ccc(Cl)s3)nc2s1	1%	202%	16*	29	5.9µM*	3%
COc1ccc(Cl)cc1C(=O)Nc1cccc2ncccc12	-28%	0.23µM*	-3	x	u	-2%
CN(C)/C=C/C(=O)c1ccc(Cl)cc1	-49%	33%	9	-5	-18%	-16%
CC(=O)OCC(=O)[C@@]1(O)CC[C@H]2[C@@H]3CCC4=CC(=O)C=C[C@]4(C)[C@@]3(F)[C@@H](O)C[C@@]21C	x	0%	x	x	0%	x
CC(=O)CSc1ncnc2c1cnn2-c1ccccc1	x	-10%[5.75 µM]	36*	91*	156%	-1%
CCCCOc1ccc(S(=O)(=O)N2CCN(c3ccc(N4CCN(CC)CC4)nn3)CC2)cc1	x	u	x	x	12µM*	5%
O=C(COc1cccc(C(F)(F)F)c1)NCC(c1cccs1)N1CCOCC1 (stereo not given)	x	15µM*	x	x	13µM*	13%
Cc1cc(C)nc(SCC(=O)N/N=C/c2ccc3c(c2)OCO3)n1	5%	-5%	39*	60*	27%	-4%
CC/C(=N\NC(=O)c1ccc2c(c1)OCO2)c1ccccc1	-4%	u	37*	46*	63%	7%
CCO[C@@H]1OC(C(=O)N2CCN(Cc3ccccc3)CC2)=C[C@H](c2cn(C(C)=O)c3ccccc23)[C@H]1CCCO	-14%	8.3µM*	0	-10	8.3µM*	1%
Cc1ccc(OCCCCn2cnc3ccccc32)cc1	x	-1%	40*	88*	30%	1%
CCc1ccccc1NC(=O)N1CCc2ccccc21	-33%	-2%	16*	53*	21%	-2%
SMILES	NS1 inh	Pf growth 96h	Cycloheximide cs	Shiga toxin inh	Pf growth 48h	SARS PLP yeast
O=C(c1c(Cl)cccc1Cl)N1CCN(c2ncccn2)CC1	-3%	5%	-2	-5	x	-1%
CCCCC(=O)NC1(C(F)(F)F)NC(=O)N(C)C1=O (stereo not given)	-2%	-9%	-3	3	0%	-1%
CC(=O)Nc1ccc(S(=O)(=O)NCCC(=O)OCC(=O)N2CCN(C(=O)c3ccco3)CC2)cc1	9%	-8%	-2	-2	-14%	-1%
Nc1ccc2c(c1)COc1ccccc1O2	-39%	22%	16*	88*	58%	-7%
CC(C)[C@H](NC(=O)N1CC(=O)Nc2ccccc21)C(=O)N[C@@H](Cc1ccccc1)C(=O)O	-5%	-1%	-2	-4	0%	1%
COc1ccc(Cn2c(SCc3ccc(C)cc3)nc3cc(OC)c(OC)cc3c2=N)cc1Cl	u	2.3µM*	-2	-3	1.7µM*	-29%
Cc1cc(C(=O)N2CCCC(CNS(=O)(=O)c3cccs3)C2)nn1C (stereo not given)	-3%	-18%	-2	-7	1%	-1%
Cc1cccc(Nc2nc(NCc3ccco3)nc(N3CCOCC3)n2)c1	-113%	u	4	24	u	-14%
COc1ccccc1C1=NN(C(=S)Nc2ccccc2)C(c2ccco2)C1 (stereo not given)	u	130%	28*	51*	48%	-2%
CCCC(c1nnnn1Cc1ccco1)N1CCN(C2CCCC2)CC1 (stereo not given)	u	12µM*	-2	-10	-11%	6%
Nc1ncnc2c1nc(Br)n2C1O[C@H]2COP(=O)(O)O[C@@H]2C1O (stereo not given in full)	4%	x	x	x	x	x
O=C1CCC(C(=O)N2CCN(c3ccccc3)CC2)CN1CC1CCCCC1 (stereo not given)	-6%	-3%	20	9	u	-13%
CCC12CCCN3CCc4c(n(c5ccccc45)C(O)(C(=O)OC)C1)C32 (stereo not given)	3%	-6%	-2	13	-15%	-2%
O=c1ccc2cc(O)c(O)cc2o1	9%	-26%	-1	-3	2%	9%
O=C1/C(=C/c2ccco2)CCC1C1CCCC1 (stereo not given)	x	u	53*	127*	36%	-7%
Cc1ccc(/C=C(\C#N)C(=O)Nc2ccccn2)o1	-12%	46%	28*	58	5%	-3%
CSCCC(NC(=O)c1ccccc1C)C(=O)O (stereo not given)	x	23%	-2	13	43%	0%
CCc1nc(SCC(=O)Nc2cc(OC)ccc2OC)c2c(C)c(C)sc2n1	-6%	37%	-5	3	u	-1%
COc1ccc(Br)cc1CN1CCSCC1	17%	11%	-3	-11	4%	2%
